From PubChem
Shown are actives, neighbours in structure and some others; about 17% of the full set was active somewhere.
S2 tox: viability counter-screen for ATXN expression inhibitors; S2 cells (HEK-293 line with an ATXN2-luciferase reporter) viability, CellTiter-Fluor protease fluorescence, 24 h; Potency, µM (titrated, usually from 56.7 µM), hits mostly cytotoxic; 400,000 compounds, 0.49% hits; AID 651635; further: nearly all actives have a fitted effect of over 40% in size
ATXN2 expr inh: ATXN2 expression inhibition; AID 1745845; 360,000 compounds, 0.72% hits; Potency, µM (highest dose often 57 µM), usual class: inhibitors; HEK-293 ATXN2-luciferase reporter, luminescence, 24 h; further: nearly all actives have a fitted effect of over 55% in size
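ATXN2-luciferase reporter cells (luciferase flanked by upstream and downstream ATXN2 gene portions) were treated 24 h at 37 °C with compounds at up to 57 uM. SteadyGlo luminescence gave expression; GF-AFC fluorescence gave viability.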
TGFb inhibitor: inhibitors of TGF-b signaling; Potency, µM (highest dose often 46.1 µM), usual class: inhibitors; AID 588855; HepG2 CAGA-GFP TGF-b/SMAD3 reporter, GFP fluorescence, 18 h; TGF-beta stimulated, 500 pg/mL final; 410,000 compounds, 1.2% hits; further: nearly all actives have a fitted effect of over 65% in size
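TGF-beta reporter screen: HEPG2 CAGA-GFP, 1% FBS, 500 pg/mL TGF-beta final, 18 h; per-cell GFP summed per well; curves fitted and categorized by class.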
HepG2 viability: HepG2 cytotoxicity, counter-screen for TGF-b inhibitors; HepG2 CAGA-GFP viability, ATP luminescence, 18 h; AID 588856; Potency, µM (doses to about 46.1 µM), usual class: cytotoxic; 410,000 compounds, 0.76% hits
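HepG2 CAGA-GFP cells (1000/well, DMEM with 1% FBS) received compound, then TGF-beta at 500 pg/mL final, and were incubated 18 hours at 37 degrees C. Viability was read by CellTiter-Glo luminescence. Media-only wells were set as complete cell-killing and DMSO as no toxicity.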
DT40 TDP1 no CPT: qHTS for Inhibitors of human tyrosyl-DNA phosphodiesterase 1 (TDP1): qHTS in cells in absence of CPT. DT40 Tdp1-/- hTDP1 cells, no CPT, ATP luminescence, 48 h. Potency, µM (series often up to 46.2 µM), actives largely listed as inhibitors. 420,000 compounds, 15% hits. AID 686978, 2013; further: nearly all actives have a fitted effect of over 55% in size
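Stably hTDP1-transfected Tdp1-null chicken DT40 cells were treated with library compounds minus camptothecin and grown for at least 48 hr at 37 °C, after which cellular ATP was quantified by luminescence.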
DT40 TDP1 CPT: DT40-hTDP1 cell growth loss with CPT; AID 686979; Potency, µM (series often up to 46.2 µM), hits mostly inhibitors; 420,000 compounds, 12% hits; chicken DT40 Tdp1-/-;hTDP1 cells + 20 nM CPT, ATP luminescence, 48 h; further: nearly all actives have a fitted effect of over 55% in size
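Chicken DT40 Tdp1-/- cells stably complemented with human TDP1 were seeded at 400 cells/well in medium containing 20 nM camptothecin, exposed to pin-transferred compounds, and grown at 37 °C for at least 48 hr. Viability was read as ATP luminescence.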
A number is an active result; n = inactive; u = inconclusive; x = no result given; ! = repeats disagree; [ ] = remark or other dose. The call rests on the fitted dose curve; in most records, active means well fitted curve in the direction sought with a large enough effect; inconclusive means small, poorly fitted or top-dose-only effect, or another doubt; inactive means no such curve, though single readings can be large; an effect the other way counts as inactive or inconclusive.

SMILES | S2 tox | ATXN2 expr inh | TGFb inhibitor | HepG2 viability | DT40 TDP1 no CPT | DT40 TDP1 CPT
OC[C@@H]1CN(Cc2cccc(C(F)(F)F)c2)C[C@H](n2cnc3c(NC4CC4)ncnc32)O1 | n | n | n | n | u | u
Cc1ccc(-c2[nH]c3cc(C(N)=O)ccc3c(=O)c2O)cc1 | n | n | n | n | 18µM | u
CC(=O)N/N=C(/C)c1ccc(NC(=O)c2csc(C)c2C)cc1 | n | n | n | n | n | n
CC1(C)Cc2cccc(OCC(=O)NCCOc3ccccc3)c2O1 | n | n | u | n | u | u
Cc1cc(C)nc(SCc2nnc(SCC#N)n2-c2cccc(Cl)c2)n1 | n | n | n | n | 21µM | u
COc1ccc(NC(=O)C2CCN(S(=O)(=O)c3ccc(Cl)c(C(F)(F)F)c3)CC2)cn1 | n | x | n | n | u | u
COc1ccccc1/C=C/C(=O)OCC(=O)NCc1ccco1 | n | n | n | n | u | 18µM
O=C(N/N=C/c1c[nH]c2ccccc12)c1cccc(Cl)c1 | n | x | n | n | n | n
CC(C)CC1C(=O)N(Cc2cn(CCC3OCCCO3)nn2)CCS(=O)(=O)N1Cc1ccc(-c2ccc(Cl)c(Cl)c2)cc1 (stereo not drawn) | 31.6µM | u | u | n | 16.4µM | 14.6µM
O=C(c1ccc(-c2ccc([N+](=O)[O-])cc2)o1)N1CCCCCCC1 | u | x | u | n | 10.3µM | 11.6µM
Cc1ccc(Nc2nc(Cl)nc(N(C)C#N)n2)cc1 | n | n | n | n | 23µM | u
O=C(Nc1ccc2oc(-c3cccnc3)nc2c1)c1ccc2c(c1)OCCO2 | n | n | n | n | u | u
O=C(Nc1ccc2c(c1)N(C1CCCC1)C(=O)c1ccccc1S2)c1cccc(F)c1 | n | n | n | n | 18.4µM | u
N#Cc1cccc(NC(=O)CSc2nnc(C3CC3)n2C2CC2)c1 | u | x | n | n | n | n
CCCCCCn1c(NCC)nc2c1c(=O)n(C)c(=O)n2C | n | n | n | n | 2.59µM | 6.51µM
COc1ccc(-c2c(-c3ccc4c(c3)OCO4)noc2-c2ccsc2)cn1 | x | x | u | n | 14.1µM | 12.6µM
CCOC(=O)/C(C#N)=C\c1cc(C)n(-c2ccccc2)c1C | n | n | n | n | u | u
CN(C)NC(=S)Nc1cccc(C(F)(F)F)c1 | n | n | n | n | n | n
Cc1ccc(NC(=O)CSc2n[nH]c(-c3ccccn3)n2)cc1 | n | u | n | n | n | 5.8µM
O=C(c1ccc(Cl)c(S(=O)(=O)N2CCCCC2)c1)N1CCCCC1 | n | n | n | n | n | u
O=C1NC[C@H](Cc2ccccc2)N(C[C@H]2CCCN2C[C@H](Cc2ccccc2)N2C[C@H](Cc3ccc(O)cc3)N(CCc3ccccc3)C(=O)C2=O)C1=O | u | n | n | n | u | u
O=C(C[n+]1cc(-c2ccc(Cl)cc2)n2c1CCC2)N1c2ccccc2Sc2ccccc21 | n | n | n | n | 13µM | 9.2µM
O=C(NCc1ccccc1)c1cccc(F)c1F | n | n | n | n | n | n
C[C@H](CO)N1C[C@H](C)[C@H](CN(C)C(=O)Cc2ccccc2)OCc2cnnn2CCCC1=O | n | n | n | n | n | n
Cc1cccc(N2CCN(C(=O)C3CCCCC3)CC2)c1C | n | n | u | n | 18µM | 29µM
SMILES | S2 tox | ATXN2 expr inh | TGFb inhibitor | HepG2 viability | DT40 TDP1 no CPT | DT40 TDP1 CPT
CCCNC(=O)c1ccc(N2CCC3(CC2)CC(c2ccccc2)=NO3)c(NC(=O)c2ccccc2)c1 | n | n | n | n | 15µM | 5.8µM
CCC(=O)Nc1ccc(C(=O)N/N=C/c2ccccc2[N+](=O)[O-])cc1 | n | n | n | n | u | n
Cc1ccc(N(C(=O)CNC(=O)c2ccco2)C(C(=O)NC2CCCCC2)c2ccncc2)cc1F (stereo not drawn) | n | n | u | n | n | n
O=C(NCc1ccccc1)c1cc(C2CCCCN2C(=O)c2ccc3c(c2)CCO3)on1 (stereo not drawn) | u | n | n | n | u | u
Cc1ccn2c(=O)cc(COc3ccc(NC(=O)C(C)(C)C)cc3)nc2c1 | x | x | n | n | u | n
Oc1c(Br)cc(Br)cc1/C=N/c1nc2c(s1)CCCC2 | n | u | n | n | 16µM | u
CN(Cc1ccccc1)S(=O)(=O)c1ccc(NC(=S)NC(=O)C(C)(C)C)cc1 | u | n | n | n | 16.4µM | 20.6µM
O=C(Nc1cccc(-c2nc3ccccc3s2)c1)c1cc(-n2cnnc2)ccc1Cl | u | u | n | n | 16.4µM | 9.2µM
Cc1ccc(NC(=O)CSc2nc3ccccc3c3nc(CCn4c(C)nc5ccccc54)nn23)cc1F | u | u | n | n | 9.2µM | 8.2µM
CCCC[C@@H]1CNC(=O)C(=O)N1CCc1cccc(F)c1 | x | x | x | x | n | u
CCn1cc2nc(SCC(=O)Nc3ccc(OC)c(Cl)c3)n(Cc3ccc(OC)cc3)c(=O)c2n1 | n | n | n | n | n | n
O=C(c1cc(-c2ccc(Br)cc2)n[nH]1)N1CCN(S(=O)(=O)c2ccc(Br)s2)CC1 | x | x | n | n | 23.1µM | 20.6µM
COc1ccc(-c2csc3ncnc(Sc4nnnn4C)c23)cc1 | u | 20µM | 18µM | n | x | x
Cc1cc([N+](C)(C)C)cc(C)c1/C=C/c1ccnc2ccccc12 | x | x | n | n | 3.2µM | 3.5µM
Cc1cc(Cl)ccc1NC(=O)CN1CCN(C(=O)c2ccco2)CC1 | n | n | n | n | n | n
Cc1ccc(CN(C)C(=O)c2cc(COc3cccc(C(F)(F)F)c3)on2)o1 | n | n | u | n | 18.4µM | u
Cc1ccc(CN2CCN(/N=C/c3ccc(C(=O)O)cc3)CC2)cc1 | u | n | n | n | n | n
COc1cccc(-c2cnc3c(NC(C)=O)cc(-c4ccc(OC)c(OC)c4)cn23)c1 | u | n | n | n | 15µM | 10µM
CC(=O)c1cccc(NCC(=O)Nc2cc(S(=O)(=O)N3CCCCC3)ccc2C)c1 | u | n | n | n | u | 16.4µM
COc1ccc(CC(=O)Nc2cc(S(=O)(=O)Nc3ccc(OC)cc3)ccc2OC)cc1 | n | n | n | n | 21µM | 21µM
